TDP1 block – blocks human tyrosyl-DNA phosphodiesterase 1 | recombinant TDP1, AlphaScreen DNA substrate cleavage | Potency, µM (highest dose often 130 µM), actives largely listed as inhibitors | 350,000 tested, 0.28% active; note: nearly all actives have a fitted effect of over 40% in size
Target sequence (Q9NUW8 whole entry, looked up): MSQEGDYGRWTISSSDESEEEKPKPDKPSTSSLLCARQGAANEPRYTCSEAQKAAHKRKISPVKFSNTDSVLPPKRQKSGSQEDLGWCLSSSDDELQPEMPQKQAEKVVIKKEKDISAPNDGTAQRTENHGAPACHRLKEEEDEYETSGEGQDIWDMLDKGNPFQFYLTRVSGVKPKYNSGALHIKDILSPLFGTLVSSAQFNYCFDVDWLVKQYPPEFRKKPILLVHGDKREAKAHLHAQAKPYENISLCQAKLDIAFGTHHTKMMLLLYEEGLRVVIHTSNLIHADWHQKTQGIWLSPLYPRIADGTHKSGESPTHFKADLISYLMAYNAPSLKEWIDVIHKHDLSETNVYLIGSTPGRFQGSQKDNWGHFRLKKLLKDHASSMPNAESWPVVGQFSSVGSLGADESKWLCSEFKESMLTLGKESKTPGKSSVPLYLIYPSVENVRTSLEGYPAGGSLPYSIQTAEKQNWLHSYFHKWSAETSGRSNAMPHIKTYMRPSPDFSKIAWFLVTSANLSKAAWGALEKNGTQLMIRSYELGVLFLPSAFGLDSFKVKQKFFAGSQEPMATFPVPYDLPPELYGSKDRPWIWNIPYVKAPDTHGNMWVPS
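Compounds were preincubated with Tdp1 (1 nM final) for 15 min at room temperature before substrate (15 nM final) started a 5 min reaction; beads (10 ug/ml final) were then added for 10 min before AlphaScreen detection.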
TGFb inhibitor – inhibitors of TGF-b signaling. HepG2 CAGA-GFP TGF-b/SMAD3 reporter, GFP fluorescence, 18 h; TGF-beta stimulated, 500 pg/mL final. Potency, µM (top dose mostly 46.1 µM), actives largely listed as inhibitors. 410,000 tested, 1.2% active. AID 588855; note: nearly all actives have a fitted effect of over 65% in size
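Inhibition of TGF-beta-driven CAGA-GFP reporter expression in HEPG2 cells is measured by cellular GFP fluorescence after 18 h stimulation with 500 pg/mL recombinant TGF-beta in 1% FBS medium at 37 degrees C.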
IL-1B inflam inh – inflammasome signaling inhibition, IL-1 beta readout | 360,000 tested, 4.7% active | activity change, % at 57.5 µM | THP-1 LPS/ATP IL-1B secretion, AlphaLISA, 16 h; stronger effect = lower value; in the data active = activity change below about -50%; inconclusive = mostly about -30% to -49%
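Secreted IL-1B measured by AlphaLISA bead assay after 16 h compound exposure of THP-1 cells; compounds (final up to 57.5 uM) added 1 h before LPS (250 ng/mL) and ATP (1.25 mM) stimulation; lower signal means less secretion.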
HepG2 viability – counter-screen for TGF-b inhibitors: cytotoxicity in HepG2 cells; HepG2 CAGA-GFP viability, ATP luminescence, 18 h; Potency, µM (top dose mostly 46.1 µM), hits mostly cytotoxic; 410,000 tested, 0.76% active
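HepG2 CAGA-GFP cells (1000/well, DMEM with 1% FBS) received compound, then TGF-beta at 500 pg/mL final, and were incubated 18 hours at 37 degrees C. Viability was read by CellTiter-Glo luminescence. Media-only wells were set as complete cell-killing and DMSO as no toxicity.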
DT40 TDP1 CPT – growth inhibition of DT40 Tdp1-/-;hTDP1 cells with camptothecin (screen for TDP1 inhibitors) | Potency, µM (doses to about 46.2 µM), usual class: inhibitors | AID 686979 | chicken DT40 Tdp1-/-;hTDP1 cells + 20 nM CPT, ATP luminescence, 48 h | 420,000 tested, 12% active; note: nearly all actives have a fitted effect of over 55% in size
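Chicken DT40 Tdp1-/- cells complemented with human TDP1, 400 cells/well, exposed to compounds plus 20 nM camptothecin for at least 48 h at 37 C; viability read as ATP content by CellTiter-Glo luminescence.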
DT40 TDP1 no CPT – qHTS for Inhibitors of human tyrosyl-DNA phosphodiesterase 1 (TDP1): qHTS in cells in absence of CPT; DT40 Tdp1-/- hTDP1 cells, no CPT, ATP luminescence, 48 h; Potency, µM (titrated, usually from 46.2 µM), actives largely listed as inhibitors; 420,000 tested, 15% active; AID 686978, 2013; note: nearly all actives have a fitted effect of over 55% in size
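A cellular qHTS used chicken DT40 cells lacking endogenous Tdp1 but carrying stably transfected human TDP1. Compounds were applied without camptothecin, and cell growth kinetics were judged by ATP-dependent luminescence after ≥48 hr.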
A number is an active result; - = inactive; ? = inconclusive; . = not tested or not shown; [ ] = another dose, or the depositor's remark. Most compounds without a hit are left out; they make up all but 19% or so of the library. Unless noted, calls come from the whole dose curve; as a rule, active = well fitted curve in the direction sought with a large enough effect; inconclusive = small, poorly fitted or top-dose-only effect, or another doubt; inactive = no such curve, though single readings can be large; an effect the other way counts as inactive or inconclusive.

SMILES	TDP1 block	TGFb inhibitor	IL-1B inflam inh	HepG2 viability	DT40 TDP1 CPT	DT40 TDP1 no CPT
COc1cc(SC)ccc1C(=O)Nc1nc2ccccc2[nH]1	-	-	-	10µM	3.7µM	2.1µM
CC(C)C(=O)N1c2nc(-c3ccco3)nn2C2(CCCCC2)[C@@H]2CCCC[C@@H]21	-	-	.	-	-	-
COc1ccc(C2/C=C\CN(C(=O)C3CCCCC3)C(C)C(=O)N2Cc2ccc(F)cc2)cc1 (stereo not given)	-	?	.	-	.	.
O=[N+]([O-])c1ccccc1S(=O)(=O)N1CCN(c2nc(-c3cccs3)nc3ccccc23)CC1	-	-	.	-	?	?
CCc1nnc(SCc2nc(-c3ccc(OC)cc3)oc2C)c2cc3sccc3n12	-	-	.	-	-	-
COc1ccccc1NC(=O)c1cc(-c2cc(OC)c(OC)c(OC)c2)nc2ccccc12	-	-	-	-	9.2µM	7.3µM
COC(=O)c1ccc(Cn2c(C)c(C(=O)NCc3ccco3)sc2=O)o1	.	-	-56	-	-	-
O=Cc1c(Sc2ccccc2)nc2ccccn2c1=O	-	-	-114	-	?	16µM
Cc1cccc(C(=O)Nc2ccc(C(=O)OCc3cc(=O)n4c5c(sc4n3)CCCC5)cc2)c1	-	?	.	-	-	-
Cc1ccc(-c2nnc3c4ccccc4c(-c4ccccc4)nn23)cc1	-	-	.	-	-	-
Brc1cccc[n+]1Cc1ccccc1C[n+]1ccccc1Br	.	-	.	-	?	-
O=P(Cc1cccc2ccccc12)(c1ccccc1)c1ccccc1	.	-	-	-	?	20.6µM
C(=C\c1ccc2ccccc2n1)/c1ccc2ccccc2n1	.	-	.	-	13µM	?
Cc1ccc(NC(=O)c2n[nH]c(=O)c3ccccc23)cc1S(=O)(=O)N1CCOCC1	-	-	-	-	?	?
Cc1c2cnn(CC(=O)Nc3ccc(F)cc3F)c(=O)c2c(C)n1Cc1cccc(Cl)c1	-	-	.	-	-	?
Cc1cc(CNC(=O)c2ccc(C)c([N+](=O)[O-])c2)c2ccccc2n1	-	-	-	-	13µM	9.2µM
CCc1ccc(-c2cc(C)no2)cc1S(=O)(=O)NCCc1ccccc1	-	?	-	-	?	18.4µM
CC1CCCN(C(=O)c2ccc(Cl)c(S(=O)(=O)N3CCCCCC3)c2)C1 (stereo not given)	-	?	-	-	?	18µM
Cc1cccc(OCC(=O)Nc2c(C(=O)N3CCN(c4ccccc4)CC3)oc3ccccc23)c1	-	-	.	-	?	23µM
CC(=O)c1c(N2CCN(CCO)CC2)nc(=S)n(-c2ccccc2)c1C	-	-	-	-	-	-
CCOc1ccccc1NC(=O)c1cnccn1	.	-	-59	-	-	-
COC(=O)[C@@H](NC(=O)O[C@@H]1C(=O)c2cc(OC)ccc2O[C@H]1c1cccc(OC)c1)C(C)C	-	.	.	.	.	.
Cc1oc(-c2ccccc2NC(=O)C2CCCO2)nc1CNC(=O)c1cc(F)c(F)cc1F (stereo not given)	.	.	.	.	-[9.04 µM]	-
O=C1NC(=O)/C(=C/c2cccc([N+](=O)[O-])c2)N1	-	-	-	-	-	-
S=C(c1ccc(N2CCCC2)cc1)N1CCCCC1	-	-	-	-	16µM	18µM
SMILES	TDP1 block	TGFb inhibitor	IL-1B inflam inh	HepG2 viability	DT40 TDP1 CPT	DT40 TDP1 no CPT
COC(=O)C1CCN(Cc2ccc3c(c2)CN(C(=O)c2sc(C)nc2C)CCO3)CC1	.	.	.	.	-[9.04 µM]	-
CN(C)C1=NC[C@H](Cc2ccccc2)N1CC1CCCCC1	-	-	-	-	13µM	11.6µM
Cc1ccc2nc(-c3ccc(O)cc3)oc2c1	.	-	-	-	-	-
COCCOC(=O)c1c(C)oc2ccc(OC(=O)c3c(OC)cccc3OC)cc12	-	-	-	-	?	16µM
CCN1C(=O)[C@H]2[C@H]3[C@H](O)[C@H](O)C/C(=N/OCC[C@H]4C=C[C@H](OC(C)=O)[C@@H](COC(C)=O)O4)[C@@H]3CC[C@@H]2C1=O	-[21 µM]	.	.	.	.	.
CCc1c(C)nc2nncn2c1NCc1ccc(OC)cc1	-	.	.	-	16.4µM	18.4µM
Cc1ccccc1CN1C(=O)c2ccccc2Sc2ccc(C(=O)NCCN3CCOCC3)cc21	-	-	-	-	?	23.1µM
C/C=C/c1ccc(OCCCNC(C)CC)c(OC)c1 (stereo not given)	.	-	?	-	-	-
COCCCNC(=O)c1c(N)n(-c2cccc(S(N)(=O)=O)c2)c2nc3ccccc3nc12	-	?	-52.5	-	?	?
COCCN(CC(=O)Nc1cccc(C)c1C)C(=O)c1cc2ccccc2cc1OC	-	-	-	-	?	?
c1cc(-c2cc3cc4c(cc3cn2)OCO4)cs1	-	-	-	-	15µM	?
O=C1Nc2cc(C(=O)NCCCN3CCOCC3)ccc2S/C1=C/c1cccc(Cl)c1	-	-	-	-	?	?
COc1ccccc1-c1nc(C(=O)NCC2CCCO2)cc2c1[nH]c1ccccc12 (stereo not given)	.	-	-	-	20.6µM	14.6µM
O=C(Nc1ccc(N2CCOCC2)c(Cl)c1)c1cccc(F)c1	-	-	-54	-	-	?
O=C(O)Cn1cc(/C=C/[N+](=O)[O-])c2ccccc21	-	-	-	-	-	-
O=C(Cc1ccc(S(=O)(=O)N2CCOCC2)s1)N1CCN(c2cccc(C(F)(F)F)c2)CC1	-	?	-	-	7.3µM	3.7µM
Cc1cc(C)c(NC(=O)CSc2nc3ccc(N4C(=O)c5ccccc5C4=O)cc3s2)c(C)c1	-	?	-	-	-	-
Cc1c(C(=O)NCCCN2CCOCC2)oc2c1C1(CCC2)SCCS1	-	-	-	-	12µM	23µM
COc1ccccc1CCNC(=O)CCn1c(=O)c2cccn2c2ccc(F)cc21	-	-	-	-	23µM	12µM
COc1ccc(/C=N/n2c(N)nc3ccccc32)cc1OC	-	-	-60	-	-	-

Screens deposited in PubChem by National Center for Advancing Translational Sciences (NCATS).
